This passage reports morphology score and SARS-CoV-2 infection rate results from the supplement of paper PMC13380429.

The test system of assay [1] is Vero E6 infected with SARS-CoV-2. Briefly: morphology score (similarity to uninfected cells); higher = more like uninfected cells. Conditions: 24 h.
Assay [2] has the same test system. Briefly: SARS-CoV-2 infection rate relative to infected DMSO; higher = more infection, active = 60 or less. Conditions: 24 h.

In assay [1], `CNc1ccc([N+](=O)[O-])cc1-n1cnc(-c2ccc(C(F)(F)F)cc2)c1` (10 µM) gave a morphology score of 0.117. Also, the SARS-CoV-2 infection rate in assay [2] was 97% (inactive).

For `CC(C)(O)c1ccn2c(-c3ccc(F)c(-c4ccc(F)cc4C#N)c3)cnc2c1F` (10 µM), in assay [1], the morphology score was -0.0136. Besides, the SARS-CoV-2 infection rate in assay [2] was 108% (inactive).

For `Cc1cc(C)cc(C(=O)NOCCCCCC(=O)NO)c1` (10 µM), the morphology score in assay [1] was -0.485. Further, in assay [2], the SARS-CoV-2 infection rate was 124% (inactive).

`COC(=O)[C@H](c1ccccc1Cl)N1CCc2sccc2C1` [clopidogrel] (10 µM) had a morphology score in assay [1] of 0.229. In addition, the SARS-CoV-2 infection rate in assay [2] is 99% (inactive).

As to `CNC(=O)[C@@H](c1ccccc1)N1CCc2cc(OC)c(OC)cc2[C@@H]1CCc1ccc(C(F)(F)F)cc1` [almorexant] (10 µM), the morphology score in assay [1] was -0.0542. In addition, the SARS-CoV-2 infection rate in assay [2] is 105% (inactive).

Compound `C#C[C@]1(O)CC[C@H]2[C@@H]3CCC4=CC(=NO)CC[C@@H]4[C@H]3CC[C@@]21CC` (mixture of isomers) [norelgestromin] (10 µM) yielded a morphology score in assay [1] of -0.0918. The SARS-CoV-2 infection rate in assay [2] is 108% (inactive).

`Cc1ccc([N+](=O)[O-])cc1S(=O)(=O)N(C)C` (10 µM) gave a morphology score in assay [1] of 0.0445. In addition, the SARS-CoV-2 infection rate in assay [2] was 97% (inactive).

The compound `CCn1nc(C)c2c1C(c1ccccc1)=NCC(=O)N2` [ripazepam] (10 µM) displayed a morphology score in assay [1] of 0.0297. Moreover, the SARS-CoV-2 infection rate in assay [2] is 109% (inactive).

On to `CC(=O)C1=C(O)C=C2Oc3c(C(C)=O)c(O)c(C)c(O)c3C2(C)C1=O` (stereo not drawn) [usniacin-(+)] (10 µM), for which, in assay [1], the morphology score is 0.117. Further, the SARS-CoV-2 infection rate in assay [2] is 108% (inactive).

`C[C@]12CC[C@@H]3c4ccc(O)cc4CC[C@H]3[C@@H]1CCC2=O` [estrone] (10 µM) registered a morphology score in assay [1] of -0.145. In assay [2], the SARS-CoV-2 infection rate is 108% (inactive).

With `C[C@@H]1C[C@H]2[C@@H]3C[C@H](F)C4=CC(=O)C=C[C@]4(C)[C@@]3(F)[C@@H](O)C[C@]2(C)[C@@]1(O)C(=O)CO` [flumethasone] (10 µM), the morphology score in assay [1] is -0.0494. In addition, the SARS-CoV-2 infection rate in assay [2] was 110% (inactive).

On to `CC(C)(Sc1ccc(CCN(CCCCC2CCCCC2)C(=O)NC2CCCCC2)cc1)C(=O)O` (10 µM), for which the morphology score in assay [1] came to 0.13. The SARS-CoV-2 infection rate in assay [2] was 117% (inactive).

In assay [1], `CC1(C)CCC(C)(C)c2cc(C3(c4ccc(C(=O)O)cc4)OCCO3)ccc21` (10 µM) came in with a morphology score of -0.00895. Moreover, in assay [2], the SARS-CoV-2 infection rate was 110% (inactive).

In the case of `CCCCNC(=O)NS(=O)(=O)c1ccc(C)cc1` [tolbutamide] (10 µM), the morphology score in assay [1] came to 0.121. Moreover, the SARS-CoV-2 infection rate in assay [2] was 96.5% (inactive).

`NCCC(Oc1ccc(C(F)(F)F)cc1)c1ccccc1` (stereo unspecified) [norfluoxetine] (10 µM): in assay [1], the morphology score is 0.568. Also, in assay [2], the SARS-CoV-2 infection rate was 59% (active).

Turning to `Cc1cc(C)nc(SCC(=O)Nc2ncc(Cc3cccc4ccccc34)s2)n1` (10 µM), in assay [1], the morphology score was 0.211. Besides, the SARS-CoV-2 infection rate in assay [2] was 96.5% (inactive).

`NC(=O)[C@H]1CCS[C@@H]2C[C@]3(CCCN3C(=O)Cc3ccc(NC(=O)COc4ccc(Cl)cc4Cl)cc3)C(=O)N12` (10 µM) registered a morphology score in assay [1] of -0.263. For the same compound, the SARS-CoV-2 infection rate in assay [2] is 111% (inactive).

In assay [1], `CCCCC(CC)CCC(CC(C)C)OS(=O)(=O)O` (stereo unspecified) [sodium-tetradecyl-sulfate] (10 µM) yielded a morphology score of 0.0389. For the same compound, the SARS-CoV-2 infection rate in assay [2] was 102% (inactive).

In turn, `O=C(NCc1ccc(OC(F)(F)F)cc1)C1c2ccccc2C(=O)N1C1CCOCC1` (stereo unspecified) (10 µM) displayed a morphology score in assay [1] of -0.0695. Further, the SARS-CoV-2 infection rate in assay [2] was 105% (inactive).

As to `Cn1cc(-c2ccc3nnc(C(F)(F)c4ccc5ncccc5c4)n3n2)cn1` (10 µM), the morphology score in assay [1] was determined as 0.39. Besides, the SARS-CoV-2 infection rate in assay [2] was 95.5% (inactive).

In the case of `CC1=NN(c2ccc(C)c(C)c2)C(=O)/C1=N\Nc1cccc(-c2cccc(C(=O)O)c2)c1O` [eltrombopag] (10 µM), the morphology score in assay [1] was found to be 0.143. The SARS-CoV-2 infection rate in assay [2] is 99% (inactive).

`CCCCCCCCCCOc1cc2c(O)c(C(=O)OCC)cnc2cc1OCC` [decoquinate] (10 µM) displayed a morphology score in assay [1] of 0.147. The SARS-CoV-2 infection rate in assay [2] is 101% (inactive).

In the case of `OC[C@@H](O)[C@@H](O)[C@H](O)[C@@H](O)CO` [sorbitol] (10 µM), in assay [1], the morphology score was -0.0534. For the same compound, in assay [2], the SARS-CoV-2 infection rate is 110% (inactive).

`CC1C=CC=CCCC=CC=CC=CC=CC(OC2OC(C)C(O)C(N)C2O)CC2OC(O)(CC(O)C(O)CCC(O)CC(O)CC(O)CC(=O)OC(C)C(C)C1O)CC(O)C2C(=O)O` (stereo unspecified) [nystatin] (10 µM) displayed a morphology score in assay [1] of -0.0648. For the same compound, the SARS-CoV-2 infection rate in assay [2] was 116% (inactive).

For the compound `CN(C[C@@H]1COCCO1)S(=O)(=O)Nc1ccc2ccc3ncc(-c4cnn(C)c4)cc3c(=O)c2c1` (0.833333 µM), the morphology score in assay [1] amounted to 0.0936. Further, in assay [2], the SARS-CoV-2 infection rate was 111% (inactive).

Take `N#Cc1c(N(CC(=O)O)CC(=O)O)sc(C(=O)O)c1CC(=O)O` [Strontium Ranelate] (10 µM): in assay [1], the morphology score was -0.000723. Further, in assay [2], the SARS-CoV-2 infection rate was 107% (inactive).

For the compound `CCCCCCCCCCCCCCSCC(=O)O` [tetradecylthioacetic-acid] (10 µM), the morphology score in assay [1] was -0.0649. Further, the SARS-CoV-2 infection rate in assay [2] was 112% (inactive).

The compound `O=C(c1ccc(Cl)cc1)N(Cc1ccccc1)C1CCCCC1` (10 µM) came in with a morphology score in assay [1] of -0.00245. Besides, the SARS-CoV-2 infection rate in assay [2] is 103% (inactive).
